mHTT CaM bind: disrupts binding of mutant huntingtin to calmodulin | AlphaScreen His-mHTT/GST-CaM binding, luminescence | AID 1671202 | actives 3.6% (n = 190,000) | inhibition, % at 15 µM | P42858;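 further: 0% = both proteins with DMSO and 100% = one protein alone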
Pf apPOL inh: Pf-apPOL DNA polymerase inhibition; Recombinant Pf-apPOL, molecular beacon fluorescence, 1.5 h; AID 1794808; inhibition, % at 10 µM; actives 0.25% (n = 210,000)
Active calls of the source: *; nt = not tested or not shown. This is a sample that favours compounds with a hit; in the whole collection about 3.6% have one here. No stated cut-off is given here; in the data, active means inhibition above about 50%; inactive means the rest.

SMILES	mHTT CaM bind	Pf apPOL inh
COC(=O)c1ccccc1N1C(=O)C2C3C=CC(C3)C2C1=O (configuration not stated)	-4.1	0.0
Brc1ccccc1-c1nnc(C(c2ccccc2)c2ccccc2)o1	-59.0	nt
COc1ccc(NC(C)=O)cc1NC(=O)Cc1cn(Cc2ccccc2)c2ccccc12	82.9*	-8.5
Cc1cc(N2CCN(C)CC2)nc2ccc(NC(=O)/C=C/c3ccc4c(c3)OCO4)cc12	51.0*	-3.1
NS(=O)(=O)c1ccc(C(=O)Nc2ccc(Nc3ccc(-n4cccn4)nn3)cc2)cc1	95.3*	-7.6
Cc1ccc(NC(=O)N2CC3CCCN3c3ccccc32)cc1 (configuration not stated)	58.9*	-3.0
N#C/C(=C\c1ccc(-c2ccc3c(c2)C(=O)NC3=O)o1)c1nc2ncc(Br)cc2[nH]1	73.0*	-4.9
CC(C)n1cc2cc(C(=O)NCc3ccc(N4CCOCC4)cc3)sc2c1	33.4	3.8
CCOC(=O)c1cccc(NC(=O)C2CCN(c3ccncc3)CC2)c1	-12.2	17.8
Oc1oc(-c2ccc(Cl)cc2)nc1C=Nc1ccc(Cl)cn1	-1.0	61.8*
OC1(c2ccccc2)CCN(Cc2ccccc2)C1 (configuration not stated)	-3.6	-3.8
Cc1ccc(S(=O)(=O)N(CC(=O)Nc2ccc(C(N)=O)cc2)Cc2ccc(Cl)cc2)cc1	2.5	-3.1
Cc1c(C(=O)Nc2ccc(O)cc2C(=O)O)cccc1[N+](=O)[O-]	2.6	-0.9
O=C(NCc1cccnc1)C1CCN(c2nccn3nc(-c4ccc(F)cc4)cc23)CC1	-2.8	8.0
COc1cccc(C(C)NC(=O)C2CCN(Cc3cn(C)c4ccccc34)CC2)c1 (configuration not stated)	2.1	-6.9
O=C(c1ccsc1)N1CC(c2nc(-c3cccc(Cl)c3)no2)C1	-4.5	0.6
COc1cccc(CC(=O)N2CCc3c(c(C(=O)NCc4ccc(F)cc4)nn3C)C2)c1	69.0*	-5.2
COc1cc(OC)c2ccc(=O)oc2c1C(CCN1CCCC1)c1ccc(N(C)C)cc1 (configuration not stated)	46.2	-0.1
Cn1ccnc1C(O)c1cc(C(C)(C)C)c(O)c(C(C)(C)C)c1 (configuration not stated)	17.6	-7.0
CC1(C)CC(=O)C2=C(C1)Nc1nc(-c3ccc(O)cc3)nn1C2c1ccccc1 (configuration not stated)	-8.5	-0.4
Cc1cc(C(=O)Nc2ccc(-c3nc4ccccc4s3)c(O)c2)ccc1[N+](=O)[O-]	0.4	-2.5
O=C(c1ccccc1)N1CCN(Cc2ccccn2)CC1	4.0	0.0
Clc1nc(NCc2ccco2)nc(Oc2ccccc2)n1	53.0*	-5.4
O=Cc1cc(Br)c(Sc2ccc(Cl)cc2)o1	60.7*	-5.8
CCCCOC(=O)C1C2C=CC3(CN(c4cccc(C)c4)C(=O)C13)O2 (configuration not stated)	-8.2	1.3
SMILES	mHTT CaM bind	Pf apPOL inh
COc1ccccc1CC(=O)N1CCCC2(C1)Nc1ccccc1NC2=NC(C)(C)C (configuration not stated)	59.0*	6.1
CCCn1ccc2oc(C)c(C(=O)N3CCN(c4ccccc4)CC3)c2c1=O	29.2	0.7
CCCCNC(=O)c1cnn2c(C)c(Cc3ccc(F)cc3)c(C)nc12	48.0	-3.9
O=[N+]([O-])c1cc2c(cc1C1N(Cc3ccccc3)CCN1Cc1ccccc1)OCO2	60.0*	3.1
COc1ccc(S(=O)(=O)N=C2C=C(Br)C(=O)C(Br)=C2)cc1	46.0	-0.7
CC1(C(=O)NCc2ccc(F)cc2)CCCN(S(=O)(=O)c2ccc3c(c2)CCCC3)C1 (configuration not stated)	64.9*	-6.5
COc1cccc(Cn2c(Oc3cccc(OC)c3)nc3c2c(=O)n(C)c(=O)n3C)c1	-1.0	5.5
CCN(CCN(C)C)c1ccc(-c2nc(-c3cccc(F)c3)no2)cn1	5.9	-3.2
Cc1ccc(NC(=O)N2CCn3cccc3C2Cc2ccccc2)cc1 (configuration not stated)	10.3	-3.8
COc1ccc(C(=O)Nc2ccc3oc(-c4ccncc4)nc3c2)cc1[N+](=O)[O-]	-4.8	-2.9
CCCC(=O)NC(/C=C/c1ccccc1)c1cc([N+](=O)[O-])c2cccnc2c1O (configuration not stated)	12.0	5.6
O=[N+]([O-])c1ccc(/C=C/C=Nc2ccccc2O)cc1	83.0*	-2.4
COc1ccc(OC)c(Nc2ncc3c(n2)CCN(Cc2cccc(F)c2F)C3)c1	16.6	-1.6
COc1ccc(CNc2nc(-c3ccccc3)nnc2C)cc1	55.8*	-5.1
Cc1ccc(C2=NC(=C(Cl)Cl)C(=O)N2)cc1	100.0*	-2.7
CCc1ccc(NC(=O)c2oc3ccccc3c2C)cc1	-19.8	-7.7
C=CCN1C(=O)C2(Oc3ccccc3C3CC(c4ccccc4)=NN32)c2ccccc21 (configuration not stated)	7.0	0.5
CN1c2cc(C(=O)N3CCc4ccccc4C3)ccc2C(=O)N2CCCCC21 (configuration not stated)	93.3*	-3.7
CC1CCN(CC2CCN(S(=O)(=O)c3cccc(Cl)c3)CC2)CC1	-5.6	-3.3
CC1=NOC(=O)/C1=C/c1ccccc1OCc1ccccc1Cl	4.0	-1.6
O=C1/C(=C/C=C/c2ccco2)CC/C1=C\C=C\c1ccco1	84.0*	0.9
Cc1[nH]nc2c1C(c1ccc(-c3ccccc3Cl)o1)C(C#N)=C(N)O2 (configuration not stated)	50.0*	-2.8
Cc1ccc2nc(/C(C#N)=C/c3cccc(O)c3)[nH]c2c1	69.8*	-4.0
Nc1ccc2nc(CCc3nc4ccc(N)cc4[nH]3)[nH]c2c1	35.0	-3.0
COc1ccc(C=Nc2ccc(Nc3ccccc3)cc2)cc1O	87.0*	-57.1
SMILES	mHTT CaM bind	Pf apPOL inh
CCc1ccc(NC(=O)CSc2nc3ccccc3[nH]2)cc1	-2.6	-4.1
OC(C#CC(O)(c1ccccc1)c1ccccc1)c1ccccc1F (configuration not stated)	-5.0	87.8*
COc1ncnc2c1C(c1cccc([N+](=O)[O-])c1)c1c(OC)ncnc1O2	7.0	-6.5
O=C(c1cccc(Cl)c1)N1N=C2CCCCCC2C1(O)C(F)(F)F (configuration not stated)	-41.0	-3.5
O=C1CC(c2cccs2)CC2=C1C(c1c(F)cccc1Cl)Nc1ccccc1N2 (configuration not stated)	14.0	-0.2
COc1cc(-c2nc(N3CCCC(C)C3)c3ccccc3n2)cc(OC)c1OC (configuration not stated)	-5.0	-2.4
CCOC(=O)C1=C(C)NC(C(=O)OCC)CS1 (configuration not stated)	nt	-6.0
O=C(Nc1cccc(Cl)c1)N1CCCC1c1nc(-c2ccc(F)cc2F)no1 (configuration not stated)	-20.7	-2.5
Cc1cc(C)c(OCC(=O)Nc2ccc([N+](=O)[O-])cc2C)c(Cl)c1	3.5	-9.6
CCCCNC(=O)C1CCCN(c2ccc(NC(=O)C3CCCC3)cn2)C1 (configuration not stated)	0.9	-2.2
CC(Cl)C(=O)Nc1c(-c2ccc(C(F)(F)F)cc2)nc2ccccn12 (configuration not stated)	54.9*	-5.4
COCCC1CCN(C(=O)c2ccc(OC)cc2C)CC1	-3.5	-8.1
COc1cccc(C(=O)NC(c2ccc(OC)c(OC)c2)c2cc(Cl)c3cccnc3c2O)c1 (configuration not stated)	52.0*	-5.5
CCCc1ccc(Oc2cn[nH]c2-c2ccc(O)cc2O)cc1	81.8*	4.0
